Exocytosis inh: lytic granule exocytosis inhibition; TALL-104 LAMP-1 surface exposure, flow cytometry; cells stimulated with thapsigargin and PMA; inhibition, % at 10 µM; hit rate 0.66% among 360,000; AID 651702;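 active = inhibition above about 55%, limit read from the data; inconclusive = no clear call, values can overlap the other calls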
NTR1 agonist: activates human neurotensin receptor 1; P30989; NTR1-U2OS beta-arrestin-GFP spot imaging, agonist mode; AID 493036; activation, % at 20 µM; hit rate 0.17% among 330,000;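 active = activation at or above 40% of the spot to cytoplasm intensity ratio, with at least 20 cells analyzed; inconclusive = wells under 20 cells, flagged as cytotoxic or low count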;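 also: 0% = DMSO without peptide and 100% = 100 nM NTR1 peptide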
HTR2A ag: mouse HTR2A agonism via beta-arrestin recruitment; CHO-K1 mHTR2A beta-arrestin complementation, luminescence; percent of 30 µM serotonin response; AID 624169; activation, % at 7.6 µM; hit rate 0.66% among 360,000;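 active = activation above a run cutoff, the mean activation of all tested compounds plus 3 SD, cut at about 14% in these data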;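 also: 0% = plate median of compound wells and 100% = 30 µM serotonin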
B2AR ag: activates human beta-2 adrenergic receptor causing internalization. response, % (test concentration not listed). hit rate 0.43% among 340,000. P07550. Am2.2-beta2AR cells, FAP receptor internalization, flow cytometry;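 active = response above a set limit, near 3 SD of response in nonfluorescent compounds, cut at about 42% in these data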
ABHD5-PLIN5 inh: ABHD5-PLIN5 protein interaction inhibition; inhibition, % at 4 µM; Split G. princeps luciferase complementation, luminescence, 4 h; Q00G26+Q8WTS1; hit rate 0.78% among 360,000;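 active = inhibition above the mean inhibition across every tested compound plus 3 SD, cut at about 22% in these data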;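 also: 0% = DMSO only wells and the 100% control is not disclosed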
Target sequence (Q00G26 whole entry, looked up): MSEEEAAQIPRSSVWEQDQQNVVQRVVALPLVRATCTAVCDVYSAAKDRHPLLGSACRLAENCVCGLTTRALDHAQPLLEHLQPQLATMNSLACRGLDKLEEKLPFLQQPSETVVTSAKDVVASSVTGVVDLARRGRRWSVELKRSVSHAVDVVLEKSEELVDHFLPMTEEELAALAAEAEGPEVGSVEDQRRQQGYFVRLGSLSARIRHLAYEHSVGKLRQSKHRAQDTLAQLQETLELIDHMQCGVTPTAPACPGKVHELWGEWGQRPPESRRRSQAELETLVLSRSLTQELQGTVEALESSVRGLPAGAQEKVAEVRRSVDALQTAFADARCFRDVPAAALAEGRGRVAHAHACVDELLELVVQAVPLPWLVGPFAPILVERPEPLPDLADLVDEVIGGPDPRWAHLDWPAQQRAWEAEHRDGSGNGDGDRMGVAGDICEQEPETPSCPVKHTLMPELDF
Target sequence (Q8WTS1 whole entry, looked up): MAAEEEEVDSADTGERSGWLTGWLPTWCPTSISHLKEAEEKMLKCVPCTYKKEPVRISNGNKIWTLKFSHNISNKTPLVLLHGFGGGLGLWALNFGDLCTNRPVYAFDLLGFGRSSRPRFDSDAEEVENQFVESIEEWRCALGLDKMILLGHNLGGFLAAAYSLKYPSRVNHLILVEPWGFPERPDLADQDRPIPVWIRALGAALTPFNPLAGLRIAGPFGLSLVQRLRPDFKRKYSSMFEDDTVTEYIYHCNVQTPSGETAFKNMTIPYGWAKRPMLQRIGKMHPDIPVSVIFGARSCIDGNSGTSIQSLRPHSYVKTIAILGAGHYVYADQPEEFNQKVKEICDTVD
B2AR ag CP1: human beta-2 adrenergic receptor agonism, cherry pick; shares compounds with B2AR ag; Am2.2-beta2AR cells, FAP surface receptor, flow cytometry; stronger effect = lower value; percent response (surface receptor), % at 10 µM; hit rate 25% among 1,100;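 active = surface receptor percent response at or below 58%, roughly 3 SD from nonfluorescent compounds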
FAP fluor counter: flagged in Am2.2 fluorescence counterscreen for beta-2AR agonists; shares compounds with B2AR ag; Am2.2 cells, FAP fluorogen flow cytometry; stronger effect = lower value; calls only at 10 µM; 1,100 tested, under 10 active; AID 588765;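 active = percent response below a set limit in fluorescence channel 1 and below 50% in channel 8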
* hit, by the source's call; i = inactive; ? = inconclusive; · = not tested or not shown. Compounds with a hit are over-represented: about 2.3% of the library has one in this group of screens.

SMILES	Exocytosis inh	NTR1 agonist	HTR2A ag	B2AR ag	ABHD5-PLIN5 inh	B2AR ag CP1	FAP fluor counter
COc1ccc(C)cc1S(=O)(=O)N(C)CC(=O)N1CCCC1	-2	-1	-4	-5	3	·	·
C=CCn1c(SCC(=O)OCC)nc(C(F)(F)F)cc1=O	-3	-1	5	19	12	·	·
Cc1nn(Cc2ccccc2)c(C)c1C(=O)NCC(c1cccs1)N1CCOCC1 (stereo not drawn)	-2	0	6	63*	2	109	i
O=C(CSc1ccc(Cl)cc1)Nc1ccccc1N1CCN(C(=O)c2ccccc2)CC1	7	17	1	43*	-6	65	i
O=C(Nc1ccccc1)OCCc1ccccc1	-5	·	-3	·	-3	·	·
CC(C)(C)C1C/C(=C/c2ccccn2)C(=O)/C(=C/c2ccccn2)C1 (stereo not drawn)	24	39	7	85*	72*	·	·
CN(C)C(CNC(=O)c1ccc(NC(=O)CC#N)cc1)c1ccccc1 (stereo not drawn)	-2	0	-1	47*	6	97	i
O=C(CCNc1ccc(F)cc1)c1cccc([N+](=O)[O-])c1	34	5	3	-4	-6	·	·
Nc1ncnc2c1ncn2C1OC(C(=O)NC2CC2)C(O)C1O (stereo not drawn)	2	4	1	-1	9	·	·
CC(C)C[C@@H](CN1CCCC1CN1C(=S)NC[C@@H]1Cc1ccc(O)cc1)N1C[C@H](Cc2ccc(O)cc2)N(CC2CCCCC2)C1=S (stereo partly drawn)	57*	·	-7	27	-10	·	·
COc1ccc(-c2[nH]nc3nc(N4CCN(C(=O)c5ccoc5)CC4)cc(C(F)(F)F)c23)cc1	4	·	-4	·	-7	·	·
OC(c1ccc(F)c(F)c1)c1nc(-c2ccoc2)cs1 (stereo not drawn)	0	·	-1	·	20	·	·
C=CCn1c(CCNC(=O)c2cccs2)nnc1SCC(=O)c1cccc([N+](=O)[O-])c1	-1	-2	10	106*	-8	9.3*	i
CC1=C(C(=O)N(C)C)CC(CC(=O)NCCCN(C)C)C(=O)N1Cc1ccccc1 (stereo not drawn)	18	·	1	·	0	·	·
CCc1ccc(CN(C)C(=O)c2cc(COc3cncc(Cl)c3)on2)cc1	0	·	-4	·	-3	106	i
CCc1ccc(C(=O)Nc2ccc(S(=O)(=O)Nc3nc(C)cc(C)n3)cc2)o1	?	1	9	54*	14	105	i
Cc1ccccc1/C=C/C(=O)c1ccc([N+](=O)[O-])o1	·	-4	·	·	·	·	·
CCC1CCCCN1CCCNC(=O)Cn1cnc2sc(C)c(S(=O)(=O)N3CC(C)CC(C)C3)c2c1=O (stereo not drawn)	3	-2	0	59*	2	89	i
CCN(Cc1ccncc1)C(=O)C1CCN(S(=O)(=O)c2cccs2)CC1	1	-1	4	2	4	·	·
Cc1cc(CN(C)C(=O)CC2C(=O)NCCN2Cc2ccc(-c3ccccc3)cc2)on1 (stereo not drawn)	0	1	-8	46*	1	90	i
O=C(CSCc1cc(=O)n2ccsc2n1)Nc1ccccc1	-3	0	-3	-3	2	·	·
CCN(CC)S(=O)(=O)c1ccc(-c2csc(C)n2)cc1	-5	-1	-6	0	-5	·	·
CC(C)C(=O)Nc1ccc2c(c1)C(=O)N(CCC(=O)O)C2=O	4	-1	1	43*	12	105	i
C=CCn1c(SCc2ccccc2Cl)nnc1-c1sc2nc(C)cc(C)c2c1N	2	7	9	110*	-4	17*	i
CCOc1ccc(-n2nc3ccc(NC(=O)c4ccc5c(c4)OCCO5)cc3n2)cc1	1	3	-2	69*	3	98	i
SMILES	Exocytosis inh	NTR1 agonist	HTR2A ag	B2AR ag	ABHD5-PLIN5 inh	B2AR ag CP1	FAP fluor counter
Cc1nc(C(F)(F)F)ccc1C(=O)N1CCCCC1	15	1	7	8	1	·	·
O=C(/C=C/c1ccc(F)cc1)Nc1cccc(S(=O)(=O)N2CCOCC2)c1	8	2	-6	1	-1	·	·
c1cncc(-c2nc(NCc3ccc4c(c3)OCO4)c3ccccc3n2)c1	-14	6	-5	13	6	155	i
COc1cc(CNCCc2ccc(S(N)(=O)=O)cc2)ccc1OCc1ccc(Cl)cc1	35	2	-9	55*	15	93	i
COc1ccccc1NS(=O)(=O)c1cccc(NC(=O)c2nc3nc(C)cc(C)n3n2)c1	-1	1	0	-2	-3	136	i
Cc1cc(C)n2c(Br)c(CSc3nc4ccccc4s3)nc2n1	-1	8	-1	47*	-10	79	i
CC(=O)c1ccc(-c2cnc3c(NC=O)cc(-c4ccc(C(=O)N5CCOCC5)cc4)cn23)cc1	-22	·	-1	·	2	·	·
CCN1CCN(c2ccc(NC(=O)c3ccc([N+](=O)[O-])o3)cc2Cl)CC1	3	·	-5	63*	0	13*	i
O=C(Nc1ccc(N2CCCC2)cc1)c1cc(Cl)ccc1Cl	-5	7	-7	73*	0	97	i
CCOC(=O)c1ccc(NC(=O)Nc2ccon2)cc1	5	6	-1	44*	-3	61	i
COc1ccc(CCC(=O)OCC(=O)Nc2ccc(OC)c(OC)c2)cc1OC	-5	0	-7	7	1	·	·
Cc1ccc(OCc2cc(C(=O)N(C)Cc3cnn(-c4ccccc4C)c3)no2)cn1	0	0	2	100*	9	19*	i
OC1CCN(c2ncnc3nc[nH]c23)CC1	8	-2	6	2	-5	·	·
CCOC(=O)c1ccc(NC(=O)Cc2coc3cc4c(cc23)CCC4)cc1	-2	9	1	69*	-11	45*	i
COc1cc2c(cc1OC)C(c1cc3cccc(C)c3[nH]c1=O)N(C(=O)c1ccco1)CC2 (stereo not drawn)	-10	-1	2	-5	-6	·	·
Cc1ccc(C)c(NC(=O)CN(C)C(=O)C2COc3ccccc3O2)c1 (stereo not drawn)	11	2	5	-1	-3	·	·
O=C1CN(S(=O)(=O)c2cccc(Cl)c2Cl)c2ccccc2N1	13	1	11	46*	-3	26*	i
Cc1nc(N)[nH]c(=O)c1CCCNc1ccc(CCC2(CCl)OCCO2)cc1	4	·	-5	8	-1	·	·
CCCCC(=O)Nc1ccc(S(=O)(=O)N2CCCCC2c2cccnc2)cc1 (stereo not drawn)	-4	1	4	129*	-3	27*	i
Cc1ccc(Cn2ccc(NC(=O)c3cc4nc(-c5ccco5)cc(C(F)(F)F)n4n3)n2)cc1	0	5	0	112*	6	7.1*	i
